Results filed as inconclusive are left out. Activity calls are given as the source filed them. Unless noted, calls follow the shape of the full dose curve.
Assays:
Aromatase (Homo sapiens) = Aromatase (Homo sapiens) (UniProt P11511); test: qHTS assay to identify aromatase inhibitors (AID 743083; active = well fitted curve in the direction sought with a large enough effect in the repeat runs; an effect the other way counts as inactive or inconclusive; also: series mostly up to about 70 µM; nearly all actives have a fitted effect of over 55% in size)
Aromatase (Homo sapiens), sequence (P11511 whole entry, looked up): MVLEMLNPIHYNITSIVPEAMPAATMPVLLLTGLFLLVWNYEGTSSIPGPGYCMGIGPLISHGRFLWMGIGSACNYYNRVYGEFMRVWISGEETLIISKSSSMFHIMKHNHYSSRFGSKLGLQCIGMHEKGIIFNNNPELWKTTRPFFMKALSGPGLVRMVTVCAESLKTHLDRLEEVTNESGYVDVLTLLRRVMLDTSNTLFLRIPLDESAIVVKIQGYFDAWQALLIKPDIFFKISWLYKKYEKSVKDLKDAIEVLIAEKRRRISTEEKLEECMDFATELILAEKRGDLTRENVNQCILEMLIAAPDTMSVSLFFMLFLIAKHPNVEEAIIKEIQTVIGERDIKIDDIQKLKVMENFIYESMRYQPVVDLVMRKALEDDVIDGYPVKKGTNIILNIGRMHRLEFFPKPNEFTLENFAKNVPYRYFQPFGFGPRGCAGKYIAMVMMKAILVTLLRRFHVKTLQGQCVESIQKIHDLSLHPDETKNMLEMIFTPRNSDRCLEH

[1] = qHTS assay to identify small molecule agonists of H2AX (AID 1224845; active = well fitted activation curve with a large enough effect in the signal ratio in the repeat runs, not every such curve was filed as active; the % refers to the signal ratio)
In short: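 Wild-type CHO-K1 cells plated overnight, then exposed 3 hr at 37C to compounds at 15 concentrations (0.76% DMSO). Lysed, then HTRF anti-pH2AX(S139)-cryptate/anti-H2AX-d2 detection after 24 hr at room temperature; emissions 665 and 620 nm.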

[2] = biological target: Acetylcholinesterase (Homo sapiens) (UniProt P22303); test: Acetylcholinesterase (AChE) small molecule antagonists: colormetric cell-based qHTS assay (AID 1347395); also: nearly all actives have a fitted effect of over 30% in size
Acetylcholinesterase (Homo sapiens), sequence (P22303 whole entry, looked up): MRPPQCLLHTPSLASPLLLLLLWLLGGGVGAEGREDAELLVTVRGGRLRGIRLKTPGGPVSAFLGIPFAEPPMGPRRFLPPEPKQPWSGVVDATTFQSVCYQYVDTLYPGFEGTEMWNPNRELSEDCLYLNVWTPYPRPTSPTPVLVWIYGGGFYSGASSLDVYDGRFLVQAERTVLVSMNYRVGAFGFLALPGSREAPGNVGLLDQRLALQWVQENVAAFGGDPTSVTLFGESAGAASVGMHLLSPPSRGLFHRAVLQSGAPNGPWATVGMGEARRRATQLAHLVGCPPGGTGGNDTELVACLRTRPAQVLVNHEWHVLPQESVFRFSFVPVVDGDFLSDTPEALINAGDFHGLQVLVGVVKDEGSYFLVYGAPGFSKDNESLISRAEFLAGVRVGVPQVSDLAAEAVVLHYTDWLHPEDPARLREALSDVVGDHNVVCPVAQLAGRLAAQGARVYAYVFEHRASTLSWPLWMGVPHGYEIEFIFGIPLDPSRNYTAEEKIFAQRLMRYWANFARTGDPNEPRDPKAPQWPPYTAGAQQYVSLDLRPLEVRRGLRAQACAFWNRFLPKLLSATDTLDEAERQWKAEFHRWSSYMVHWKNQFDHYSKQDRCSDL
In short: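 SH-SY5Y cells, plated overnight at 37 C, were exposed to compounds for 30 min at 37 C and 5% CO2. Acetylthiocholine plus DTNB was then added, and thiocholine from endogenous AChE was quantified colorimetrically after 90 min at 37 C.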

[3] = biological target: Acetylcholinesterase (Homo sapiens) (UniProt P22303); test: Acetylcholinesterase (AChE) small molecule antagonists: enzyme-based qHTS assay (AID 1347397); conditions: Potency: AChE enzyme activity inhibition; outcome: AChE enzyme activity inhibition; also: nearly all actives have a fitted effect of over 55% in size
In short: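 Tox21 library chemicals are tested in qHTS format against recombinant human AChE. The enzyme, dispensed at 50 mU/mL, sits with compound for 30 min at room temperature. A DTNB–acetylthiocholine cocktail follows, and colour is read after 10 min.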

[4] = biological target: Acetylcholinesterase (Homo sapiens) (UniProt P22303); test: Acetylcholinesterase (AChE) small molecule antagonists: fluorescence cell-based qHTS assay (AID 1347398); conditions: Potency: AChE activity; outcome: AChE activity; also: nearly all actives have a fitted effect of over 50% in size
In short: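 Cellular AChE inhibition: SH-SY5Y cells treated with test chemical for 30 min at 37 C, then acetylthiocholine hydrolysis followed over 40 min at room temperature via thiocholine-reactive Thiolite Green fluorescence (490/520 nm).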

[5] = biological target: Acetylcholinesterase (Homo sapiens) (UniProt P22303); test: Acetylcholinesterase (AChE) small molecule antagonists: enzyme-based qHTS assay with human liver microsomes (AID 1347399); conditions: Potency: qHTS inhibition; outcome: qHTS inhibition; also: nearly all actives have a fitted effect of over 60% in size
In short: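 Recombinant human AChE (50 mU/mL in the enzyme mix) and human liver microsomes (0.25 mg/mL final) were preincubated with compound and NADPH (0.25 mg/mL final) for 30 min at 37 C. Acetylthiocholine/DTNB was then added; thiocholine was read colorimetrically after 10 min at room temperature.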

[6] = biological target: Aryl hydrocarbon receptor (Homo sapiens) (UniProt P35869); test: qHTS assay to identify small molecule that activate the aryl hydrocarbon receptor (AhR) signaling pathway (AID 743085; active = well fitted curve in the direction sought with a large enough effect in the repeat runs; an effect the other way counts as inactive or inconclusive;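 also: HG2L7.5c1 human HepG2 liver cells with stably integrated DRE-driven firefly reporter; series mostly up to about 70 µM; nearly all actives have a fitted effect of over 15% in size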)
Aryl hydrocarbon receptor (Homo sapiens), sequence (P35869 whole entry, looked up): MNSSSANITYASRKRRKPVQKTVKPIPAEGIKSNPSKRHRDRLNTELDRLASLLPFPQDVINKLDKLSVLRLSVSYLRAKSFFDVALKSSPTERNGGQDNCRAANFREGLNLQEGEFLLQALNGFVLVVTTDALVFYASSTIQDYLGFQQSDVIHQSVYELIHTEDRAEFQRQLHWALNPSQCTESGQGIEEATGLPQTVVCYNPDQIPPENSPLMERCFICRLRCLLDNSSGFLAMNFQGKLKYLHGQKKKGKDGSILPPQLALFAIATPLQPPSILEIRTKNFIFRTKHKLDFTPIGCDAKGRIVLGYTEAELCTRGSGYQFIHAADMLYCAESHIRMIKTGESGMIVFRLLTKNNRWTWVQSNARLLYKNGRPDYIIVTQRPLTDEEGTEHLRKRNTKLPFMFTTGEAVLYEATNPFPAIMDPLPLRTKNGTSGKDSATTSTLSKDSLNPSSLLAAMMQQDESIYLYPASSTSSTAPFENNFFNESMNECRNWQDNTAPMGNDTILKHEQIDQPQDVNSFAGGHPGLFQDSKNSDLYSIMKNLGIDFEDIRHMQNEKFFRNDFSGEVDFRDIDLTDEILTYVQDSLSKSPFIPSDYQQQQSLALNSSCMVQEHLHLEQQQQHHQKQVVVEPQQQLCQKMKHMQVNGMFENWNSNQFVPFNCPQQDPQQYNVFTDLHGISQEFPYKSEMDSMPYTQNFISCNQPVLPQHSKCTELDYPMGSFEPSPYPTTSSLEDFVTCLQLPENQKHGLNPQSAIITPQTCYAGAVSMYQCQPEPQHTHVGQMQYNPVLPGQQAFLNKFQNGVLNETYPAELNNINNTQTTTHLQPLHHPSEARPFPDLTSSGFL
In short: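 HepG2 cells (HG2L7.5c1) stably carrying a firefly luciferase reporter driven by 20 dioxin responsive elements were exposed to compound for 24 h at 37C after a 5 h settling period; luminescence rise (ONE-Glo) indicated activation.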

[7] = qHTS assay to identify small molecule agonists of the hypoxia (HIF-1) signaling pathway (AID 1224846; active = well fitted activation curve with a large enough effect in the signal ratio in the repeat runs, not every such curve was filed as active; the % refers to the signal ratio)
In short: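 In ME-180 cells bearing an HRE-bla construct, 17 h treatment with DMSO-dissolved compounds at 37C was followed by CCF4-AM loading to quantify reporter induction.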

[8] = biological target: Thyrotropin receptor (Homo sapiens) (UniProt P16473); test: qHTS assay to identify small molecule antagonists of the thyroid stimulating hormone receptor (TSHR) signaling pathway (AID 1259385); also: nearly all actives have a fitted effect of over 20% in size
Thyrotropin receptor (Homo sapiens), sequence (P16473 whole entry, looked up): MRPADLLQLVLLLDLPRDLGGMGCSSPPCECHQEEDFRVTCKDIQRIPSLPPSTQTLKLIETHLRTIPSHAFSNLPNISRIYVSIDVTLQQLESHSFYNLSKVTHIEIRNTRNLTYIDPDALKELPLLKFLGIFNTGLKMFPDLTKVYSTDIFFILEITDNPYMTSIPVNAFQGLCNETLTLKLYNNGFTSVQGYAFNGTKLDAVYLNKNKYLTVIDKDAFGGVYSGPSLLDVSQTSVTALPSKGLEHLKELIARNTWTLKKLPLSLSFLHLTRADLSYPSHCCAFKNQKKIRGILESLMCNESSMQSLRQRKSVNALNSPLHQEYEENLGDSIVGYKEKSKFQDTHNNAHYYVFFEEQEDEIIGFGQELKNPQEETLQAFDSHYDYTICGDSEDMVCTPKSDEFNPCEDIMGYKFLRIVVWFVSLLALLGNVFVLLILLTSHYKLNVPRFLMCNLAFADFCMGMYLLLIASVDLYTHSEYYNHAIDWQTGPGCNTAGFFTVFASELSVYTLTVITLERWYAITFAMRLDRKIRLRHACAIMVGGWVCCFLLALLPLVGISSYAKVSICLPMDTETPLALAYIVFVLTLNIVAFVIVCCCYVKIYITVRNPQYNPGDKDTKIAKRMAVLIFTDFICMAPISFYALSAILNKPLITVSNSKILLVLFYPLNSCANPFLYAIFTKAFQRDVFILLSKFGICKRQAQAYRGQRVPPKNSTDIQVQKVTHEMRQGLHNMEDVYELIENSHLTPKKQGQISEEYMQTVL
In short: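 TSHR-HEK293 cells were plated and held 18 h at 37C/5% CO2, then given compound plus Ro20-1724 and stimulated with TSH at 1.5 ng/mL final. After 30 min at room temperature, cAMP was detected with cAMP-d2/anti-cAMP-cryptate (1 h) by fluorescence.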

[9] = Caspase-3/7 induction in HepG2 cells by small molecules, qHTS assay (AID 1346978; active = well fitted curve in the direction sought with a large enough effect in the repeat runs; an effect the other way counts as inactive or inconclusive; also: nearly all actives have a fitted effect of over 15% in size)
In short: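 Wild-type HepG2 cells (2,000/well) were settled 5 h at 37 C, 5% CO2, then exposed to compounds in DMSO for 17 h. Caspase-3/7 activity was read by luminescence 30 min after adding Caspase-Glo 3/7 reagent at room temperature.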

Measured: Potency

N#CC1(O)CCCCC1
inactive: Aromatase (Homo sapiens) | [1] | [2] | [3] | [4] | [5]

N#CCCNCCC#N
not listed: [1] | [9]
inactive: all other assays above

OCC(CBr)(CBr)CBr
not listed: [6] | [7] | [8]
inactive: all other assays above
